Measurements from PubChem BioAssay (Tox21).
Results filed as inconclusive are left out. Activity calls are given as the source filed them. Unless noted, calls follow the shape of the dose curve; as a rule, active = well fitted curve in the direction sought with a large enough effect in the repeat runs; inconclusive = weak or mixed curves; inactive = no such curve, though single readings can be large; an effect the other way counts as inactive or inconclusive.

Tests used:
[1] = qHTS assay to identify small molecule antagonists of the estrogen related receptor (ERR) signaling pathway from Tox21 library - cell viability counter screen (AID 1224834); also: nearly all actives have a fitted effect of over 30% in size
Outline: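 ERR reporter cells, 2,000 per well, rested 6 h, then exposed to compound in DMSO for 17.5 hours at 37 C. Viability read as fluorescence after 30 min with CellTiter-Fluor.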

[2] = target: Luciferin 4-monooxygenase (Photinus pyralis) (UniProt P08659); assay: qHTS assay to identify small molecule inhibitors of firefly luciferase (AID 1224835); also: nearly all actives have a fitted effect of over 25% in size
Luciferin 4-monooxygenase (Photinus pyralis), sequence (P08659 whole entry, looked up): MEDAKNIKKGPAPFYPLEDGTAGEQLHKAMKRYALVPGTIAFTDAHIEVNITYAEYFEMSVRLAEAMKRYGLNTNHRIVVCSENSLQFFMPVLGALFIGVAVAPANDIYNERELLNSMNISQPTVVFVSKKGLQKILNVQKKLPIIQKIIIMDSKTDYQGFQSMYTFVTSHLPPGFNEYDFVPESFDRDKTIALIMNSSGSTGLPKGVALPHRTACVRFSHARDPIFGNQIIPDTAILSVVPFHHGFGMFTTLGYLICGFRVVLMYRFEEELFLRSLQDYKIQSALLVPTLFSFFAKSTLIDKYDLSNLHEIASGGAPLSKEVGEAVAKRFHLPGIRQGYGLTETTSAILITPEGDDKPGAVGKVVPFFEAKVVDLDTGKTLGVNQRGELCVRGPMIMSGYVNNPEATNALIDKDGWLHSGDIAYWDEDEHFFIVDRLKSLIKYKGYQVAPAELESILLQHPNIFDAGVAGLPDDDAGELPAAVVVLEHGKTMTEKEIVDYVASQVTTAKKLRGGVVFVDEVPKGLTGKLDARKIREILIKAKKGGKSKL
Outline: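 Inhibition of purified Photinus luciferase is measured by luminescence. Substrate levels (D-luciferin, ATP) sit at their KM values. Each compound is tested in a concentration series.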

[3] = qHTS assay to identify small molecule agonists of the constitutive androstane receptor (CAR) signaling pathway - cell viability counter screen (AID 1224836); also: nearly all actives have a fitted effect of over 45% in size
Outline: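 Fluorescence from CellTiter-Fluor indicates live cells after 23 h exposure. The human hepatoma line expresses hCAR and a CYP2B6-2.2kb reporter. Incubation medium contains 0.75 uM PK11195 (final).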

[4] = qHTS assay to identify small molecule antagonists of the constitutive androstane receptor (CAR) signaling pathway - cell viability counter screen (AID 1224837); also: nearly all actives have a fitted effect of over 45% in size
Outline: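 HepG2 cells stably carrying hCAR and CYP2B6-2.2kb reporter, stimulated with 50 nM CITCO and compounds at 15 concentrations for 23 h at 37 C. Viability measured by CellTiter-Fluor fluorescence.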

[5] = target: Nuclear receptor subfamily 1 group I member 3 (Homo sapiens) (UniProt Q14994); assay: qHTS assay to identify small molecule antagonists of the constitutive androstane receptor (CAR) signaling pathway (AID 1224838); also: nearly all actives have a fitted effect of over 40% in size
Nuclear receptor subfamily 1 group I member 3 (Homo sapiens), sequence (Q14994 whole entry, looked up): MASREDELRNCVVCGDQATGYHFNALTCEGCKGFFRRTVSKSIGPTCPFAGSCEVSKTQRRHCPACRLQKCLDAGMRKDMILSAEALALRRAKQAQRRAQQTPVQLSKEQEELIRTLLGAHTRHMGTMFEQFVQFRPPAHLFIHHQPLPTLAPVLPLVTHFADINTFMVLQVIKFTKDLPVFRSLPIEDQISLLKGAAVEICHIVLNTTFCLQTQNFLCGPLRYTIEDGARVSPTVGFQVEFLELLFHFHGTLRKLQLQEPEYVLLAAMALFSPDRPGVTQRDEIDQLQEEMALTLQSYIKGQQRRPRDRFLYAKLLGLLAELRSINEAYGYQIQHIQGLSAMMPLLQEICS
Outline: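 HepG2 cells stably carrying hCAR and a CYP2B6-2.2kb luciferase reporter, seeded 4 hrs before compound (15 concentrations). Stimulated with 50 nM CITCO for 24 hr at 37 C. ONE-Glo luminescence read after 30 min at room temperature.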

[6] = target: Nuclear receptor subfamily 1 group I member 3 (Homo sapiens) (UniProt Q14994); assay: qHTS assay to identify small molecule agonists of the constitutive androstane receptor (CAR) signaling pathway (AID 1224839); also: nearly all actives have a fitted effect of over 15% in size
Outline: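 Stable hCAR/CYP2B6-2.2kb HepG2 line in DMEM with 10% FBS; compounds (15 concentrations) and 0.75 uM PK11195 final, 24 h at 37 C/5% CO2, then ONE-Glo luminescence after 30 min.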

[7] = qHTS assay to identify small molecule antagonists of the estrogen related receptor signaling pathway with the pleiotropic PPARgamma coactivator (PGC) from Tox21 10K library - cell viability counter screen (AID 1224840; active = well fitted cell-killing curve with a large enough effect in the repeat runs, not every such curve was filed as active; also: nearly all actives have a fitted effect of over 40% in size)
Outline: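 PGC/ERR cells (2,000/well) plated 6 h, then compound-treated for 17.5 h at 37 C. Viability measured by CellTiter-Fluor fluorescence after 30 min at 37 C, multiplexed with the pathway assay.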

[8] = qHTS assay to identify small molecule antagonists of the estrogen related receptor signaling pathway with the pleiotropic PPARgamma coactivator (PGC) from Tox21 10K library (AID 1224841; call rule not given here; also: actives are mostly falling curves and most rising ones were filed inactive; nearly all actives have a fitted effect of over 50% in size)
Outline: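 PGC/ERR cell line, 2,000 cells/well, pre-incubated 6 hours at 37 C, then exposed to compounds for 18 hours at 37 C; luciferase read with One-Glo luminescence after 30 min at room temperature.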

[9] = qHTS assay to identify small molecule agonists of the estrogen related receptor signaling pathway with the pleiotropic PPARgamma coactivator (PGC) from Tox21 10K library (AID 1224842); also: nearly all actives have a fitted effect of over 15% in size
Outline: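 Luminescence from One-Glo (30 min, room temperature) measured after PGC/ERR cells had 18 h at 37 C with pinned compound (23 nL in DMSO). Cells had been seeded at 2,000 per well and pre-incubated 6 h.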

[10] = qHTS assay to identify small molecule agonists of the hypoxia (HIF-1) signaling pathway - cell viability counter screen (AID 1224844; calls by dose curve; also: nearly all actives have a fitted effect of over 50% in size)
Outline: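 HRE-bla ME-180 cells, 2,000/well in 0.5% dialyzed FBS medium, treated 17 h at 37C with compounds. Viability read in the same wells as the bla reporter, by CellTiter-Glo luminescence after 30 min at room temperature.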

[11] = qHTS assay to identify small molecule agonists of H2AX (AID 1224845; active = well fitted activation curve with a large enough effect in the signal ratio in the repeat runs, not every such curve was filed as active; the % refers to the signal ratio; also: potency is read from the fitted curve at half-maximal effect)
Outline: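 Phospho-H2AX Ser139 measured by HTRF (ex 320 nm; em 665 and 620 nm) after 24 hr antibody incubation. Compounds, 15 concentrations, 0.76% DMSO, were applied to CHO-K1 cells for 3hr at 37C before lysis.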

[12] = qHTS assay to identify small molecule agonists of the hypoxia (HIF-1) signaling pathway (AID 1224846; active = well fitted activation curve with a large enough effect in the signal ratio in the repeat runs, not every such curve was filed as active; the % refers to the signal ratio)
Outline: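 HRE-bla ME-180 beta-lactamase reporter cells in medium with 0.5% dialyzed FBS, pre-incubated 5 h then exposed to compounds 17 h at 37C, 5% CO2; reporter induction read with CCF4-AM FRET substrate.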

[13] = qHTS assay to identify small molecule agonists of H2AX - cell viability counter screen (AID 1224847; calls by dose curve; also: top concentration of the series differs between compounds; nearly all actives have a fitted effect of over 30% in size)
Outline: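 Viability of CHO-K1 (wild type) cells after 3 hr compound exposure was measured by CellTiter-Glo luminescence.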

[14] = qHTS assay to identify small molecule antagonists of the estrogen related receptor (ERR) signaling pathway from Tox21 library (AID 1224848); also: nearly all actives have a fitted effect of over 50% in size
Outline: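 Reading was by luminescence 30 min after ONE-Glo addition. Before that, ERR cells at 2,000 per well had rested 6 h at 37 C/5% CO2 and then received pin-tooled compounds in DMSO for 18 h at 37 C.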

[15] = qHTS assay to identify small molecule agonists of the estrogen related receptor (ERR) signaling pathway from Tox21 library (AID 1224849; calls by dose curve; also: nearly all actives have a fitted effect of over 15% in size); conditions: ERR reporter cell line, ONE-Glo luciferase, 18 h; at 92.4 µM (top of the series) unless noted
Outline: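 ERR reporter cells (NTP line) pre-incubated 6 hours at 37 C, then exposed to compounds for 18 hours at 37 C. ONE-Glo luciferase luminescence was read after 30 minutes at room temperature.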

[16] = qHTS RealTime-Glo MT Cell Viability Assay in HepG2 cells - 24 hour (AID 1224867); also: nearly all actives have a fitted effect of over 50% in size
Outline: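 HepG2 cells were seeded at 600 cells/well together with NanoLuc luciferase and a cell-permeant prosubstrate, preincubated 5 h at 37 C/5% CO2, then pin-dosed with compounds in DMSO. Nonlytic luminescence from viable cells was read at each time point.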

[17] = qHTS RealTime-Glo MT Cell Viability Assay in HEK293 cells - 32 hour (AID 1224868)
Outline: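 HEK293 cells were seeded at 600 cells/well together with NanoLuc luciferase and cell-permeant prosubstrate, preincubated 5 h at 37 C/5% CO2, then given compound in DMSO by pintool. Luminescence from viable-cell prosubstrate reduction was read repeatedly over 40 h.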

[18] = A CellTox Green Cytotoxicity Assay to monitor cytotoxicity in HEK293 cells - 0 hour (AID 1224869); also: nearly all actives have a fitted effect of over 50% in size
Outline: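 HEK293 cells, 600/well, were preincubated 5 hours and then exposed to compounds at 37 C for up to 40 hours. A cell-impermeant cyanine dye staining dead-cell DNA was read by fluorescence at 0, 8, 16, 24, 32 and 40 h time points.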

[19] = qHTS RealTime-Glo MT Cell Viability Assay in HepG2 cells - 40 hour (AID 1224870); also: nearly all actives have a fitted effect of over 50% in size
Outline: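 Real-time viability: cells seeded at 600 per well together with NanoLuc and cell-permeant prosubstrate, compounds added after 5 h incubation. Luminescence tracked at 0, 8, 16, 24, 32 and 40 h of exposure.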

[20] = target: Thyrotropin receptor (Homo sapiens) (UniProt P16473); assay: qHTS assay to identify small molecule agonists of the thyroid stimulating hormone receptor (TSHR) signaling pathway (AID 1224843; calls by dose curve; also: nearly all actives have a fitted effect of over 45% in size; also: potency is read from the fitted curve at half-maximal effect)
Thyrotropin receptor (Homo sapiens), sequence (P16473 whole entry, looked up): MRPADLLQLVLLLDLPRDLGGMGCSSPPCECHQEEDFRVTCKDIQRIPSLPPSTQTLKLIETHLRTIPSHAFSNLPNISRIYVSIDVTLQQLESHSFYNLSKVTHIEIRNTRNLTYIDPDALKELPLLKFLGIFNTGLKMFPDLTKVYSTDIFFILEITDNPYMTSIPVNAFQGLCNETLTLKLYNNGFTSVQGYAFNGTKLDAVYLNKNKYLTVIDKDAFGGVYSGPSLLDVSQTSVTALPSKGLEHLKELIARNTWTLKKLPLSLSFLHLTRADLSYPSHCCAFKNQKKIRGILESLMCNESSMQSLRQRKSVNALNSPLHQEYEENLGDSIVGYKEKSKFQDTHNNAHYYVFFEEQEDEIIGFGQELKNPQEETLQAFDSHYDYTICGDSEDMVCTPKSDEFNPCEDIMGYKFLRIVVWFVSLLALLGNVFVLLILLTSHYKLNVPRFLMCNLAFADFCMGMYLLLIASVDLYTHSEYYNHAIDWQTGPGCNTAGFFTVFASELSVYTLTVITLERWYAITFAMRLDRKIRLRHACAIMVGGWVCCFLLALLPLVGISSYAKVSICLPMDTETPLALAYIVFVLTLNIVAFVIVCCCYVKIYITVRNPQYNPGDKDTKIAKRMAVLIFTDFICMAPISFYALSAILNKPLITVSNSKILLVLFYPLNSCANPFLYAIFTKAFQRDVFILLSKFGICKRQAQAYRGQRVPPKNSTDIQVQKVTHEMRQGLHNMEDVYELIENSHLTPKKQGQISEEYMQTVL
Outline: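 HEK293 cells stably bearing the thyrotropin receptor were plated at 800 cells/well and challenged with compound (30 min, RT). Accumulated cAMP was quantified via cAMP-d2 competing for cryptate-tagged antibody.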
% is scaled to controls: 0 for no effect and ±100 for the full control effect.

CNNC
inactive: Potency [1] | Potency [2] | Potency [3] | Potency [4] | Potency [5] | Potency [6] | Potency [7] | Potency [8] | outcome [9] | Potency [10] | Potency [11] | outcome [12] | Potency [13] | Potency [14] | activity change, positive = activation [15] 6.11% | Potency [16] | Potency [17] | Potency [18] | Potency [19]

CS(=O)(=O)c1cc(C(F)(F)F)ccc1C(=O)c1cnoc1C1CC1
inactive: Potency [1] | Potency [2] | Potency [3] | Potency [4] | Potency [5] | Potency [6] | Potency [7] | Potency [8] | outcome [9] | Potency [20] | Potency [10] | outcome [12] | Potency [13] | activity change, positive = activation [15] 9.23% | Potency [16] | Potency [17] | Potency [18] | Potency [19]

CN1CCC(N(Cc2ccccc2)c2ccccc2)CC1
active: Potency [20] 13.3 µM
inactive: Potency [1] | Potency [2] | Potency [3] | Potency [4] | Potency [5] | Potency [6] | Potency [7] | Potency [10] | Potency [11] | outcome [12] | Potency [13] | Potency [16] | Potency [17] | Potency [18] | Potency [19]

C=CC1CC=CCC1 (configuration not stated)
inactive: Potency [1] | Potency [2] | Potency [3] | Potency [4] | Potency [5] | Potency [6] | Potency [7] | Potency [20] | Potency [10] | Potency [11] | outcome [12] | Potency [13] | Potency [16] | Potency [17] | Potency [18] | Potency [19]

CCCCN(CCCCO)N=O
inactive: Potency [1] | Potency [2] | Potency [3] | Potency [4] | Potency [5] | Potency [6] | Potency [7] | Potency [8] | outcome [9] | Potency [20] | Potency [10] | Potency [11] | outcome [12] | Potency [13] | activity change, positive = activation [15] -8.16% | Potency [16] | Potency [17] | Potency [19]

Cc1nc(N)nc(N)n1
inactive: Potency [1] | Potency [2] | Potency [3] | Potency [4] | Potency [5] | Potency [6] | Potency [7] | Potency [20] | Potency [10] | Potency [11] | outcome [12] | Potency [13] | Potency [16] | Potency [17] | Potency [18] | Potency [19]

COc1cc(C[C@@H](C)N)c(OC)cc1C
inactive: Potency [1] | Potency [2] | Potency [3] | Potency [4] | Potency [5] | Potency [6] | Potency [7] | Potency [8] | outcome [9] | Potency [20] | Potency [10] | Potency [11] | outcome [12] | Potency [13] | Potency [14] | activity change, positive = activation [15] -3.22% | Potency [16] | Potency [17] | Potency [18] | Potency [19]

COC(=O)C(c1ccccc1)C1CCCCN1 (configuration not stated)
inactive: Potency [1] | Potency [2] | Potency [3] | Potency [4] | Potency [5] | Potency [6] | Potency [20] | Potency [10] | Potency [11] | outcome [12] | Potency [13] | Potency [16] | Potency [17] | Potency [18] | Potency [19]

O=NN1CCCCC1
inactive: Potency [1] | Potency [2] | Potency [3] | Potency [4] | Potency [5] | Potency [6] | Potency [20] | Potency [10] | Potency [11] | outcome [12] | Potency [13] | Potency [16] | Potency [17] | Potency [18] | Potency [19]

CN1CCN(C(=O)O[C@H]2c3nccnc3C(=O)N2c2ccc(Cl)cn2)CC1
inactive: Potency [1] | Potency [2] | Potency [3] | Potency [4] | Potency [5] | Potency [6] | Potency [7] | Potency [20] | Potency [10] | Potency [11] | Potency [13] | Potency [16] | Potency [17]

CCOC(=O)/C=C(C)/C=C/C[C@@H](C)CCCC(C)C
inactive: Potency [1] | Potency [2] | Potency [3] | Potency [4] | Potency [5] | Potency [6] | Potency [7] | Potency [10] | outcome [12] | Potency [16] | Potency [17] | Potency [18] | Potency [19]
active: Potency [11] 113 µM

OCCSCSCCO
inactive: Potency [1] | Potency [2] | Potency [3] | Potency [4] | Potency [5] | Potency [6] | Potency [20] | Potency [10] | Potency [11] | outcome [12] | Potency [13] | Potency [16] | Potency [17] | Potency [18] | Potency [19]

O=[N+]([O-])c1cc(Cl)c(Cl)c(Cl)c1
inactive: Potency [1] | Potency [2] | Potency [3] | Potency [4] | Potency [5] | Potency [6] | Potency [7] | Potency [10] | outcome [12] | Potency [13] | Potency [16] | Potency [17] | Potency [19]

CN(N=O)C(N)=O
inactive: Potency [1] | Potency [2] | Potency [3] | Potency [4] | Potency [5] | Potency [6] | Potency [7] | Potency [10] | Potency [11] | outcome [12] | Potency [13] | Potency [16] | Potency [17] | Potency [18] | Potency [19]

CCC#N
inactive: Potency [1] | Potency [2] | Potency [3] | Potency [4] | Potency [5] | Potency [6] | Potency [8] | outcome [9] | Potency [20] | Potency [10] | Potency [11] | outcome [12] | Potency [13] | Potency [14] | activity change, positive = activation [15] 0.336% | Potency [16] | Potency [17] | Potency [18] | Potency [19]

CC1CN1P(=O)(N1CC1C)N1CC1C (configuration not stated)
inactive: Potency [1] | Potency [2] | Potency [3] | Potency [4] | Potency [5] | Potency [6] | Potency [7] | Potency [10] | Potency [11] | outcome [12] | Potency [13] | Potency [16] | Potency [17] | Potency [18] | Potency [19]

CCC1(c2ccccc2)C(=O)NC(=O)NC1=O
inactive: Potency [1] | Potency [2] | Potency [3] | Potency [4] | Potency [5] | Potency [6] | Potency [20] | Potency [10] | Potency [11] | outcome [12] | Potency [13] | Potency [16] | Potency [17] | Potency [18] | Potency [19]
